The results in this text go back to PubChem BioAssay (Tox21).

Each structure is given as a SMILES string. Unmarked numbers belong to inactive results. Inconclusive results are not listed. Calls of active or inactive are those of the source. Unless noted, the call rests on the fitted dose curve; in most records, active means well fitted curve in the direction sought with a large enough effect in the repeat runs; inconclusive means weak or mixed curves; inactive means no such curve, though single readings can be large; an effect the other way counts as inactive or inconclusive.

Experiment [1] can be described thus: qHTS assay for small molecule agonists of the p53 signaling pathway (AID 651631; calls by dose curve; further: nearly all actives have a fitted effect of over 15% in size; further: potency means the concentration at half of the fitted maximal effect). The essentials:
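Testing took place in human colorectal HCT-116 cells with stable p53RE-driven beta-lactamase. After 16 h of compound exposure at 37 °C, a FRET substrate was added and fluorescence recorded 2 h later.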
In general terms: In qHTS, concentration-response curves come from the screen itself.

The nature of experiment [2]: qHTS assay for small molecules that induce genotoxicity in human embryonic kidney cells expressing luciferase-tagged ATAD5 (AID 651632). Further: nearly all actives have a fitted effect of over 15% in size. A digest of the protocol: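 DMSO vehicle served as the control. HEK293T reporter cells, 16 hr at 37C, then 30 min Amplite at room temperature; ATAD5 induction is measured as luciferase activity.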
Experiment [3] is described as follows: qHTS assay for small molecule agonists of the p53 signaling pathway - cell viability (AID 651633; calls by dose curve; further: series mostly up to about 83 µM; nearly all actives have a fitted effect of over 30% in size). The essentials: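 Viability counter-read: CellTiter-Glo luminescence (30 min, room temperature) in the same p53RE-bla plates. These plates had been exposed to compounds for 16 h at 37 C.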
Experiment [4] in a line: qHTS assay for small molecules that induce genotoxicity in human embryonic kidney cells expressing luciferase-tagged ATAD5 - cell viability (AID 651634; calls by dose curve; further: nearly all actives have a fitted effect of over 25% in size). A digest of the protocol: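 Here HEK293T cells with the ATAD5 luciferase reporter are incubated with test compounds for 15.5 hr, and cytotoxicity is then gauged by measuring protease activity in live cells using fluorescence.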

Experiment [5] is described as follows: qHTS assay for small molecule disruptors of the mitochondrial membrane potential - cell viability (AID 720634; calls by dose curve;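 further: human HepG2 liver cancer cells; series mostly up to about 83 µM; nearly all actives have a fitted effect of over 20% in size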). The essentials:
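Viability of HepG2 cells is scored from ATP content by luminescence; cells are exposed to compound for 1 hr at 37 C and 5% CO2, then dosed with m-MPI dye before the CellTiter-Glo reagent.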

Experiment [6] in a line: qHTS assay for small molecule disruptors of the mitochondrial membrane potential (AID 720635). A digest of the protocol: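 Mitochondrial membrane potential tracked with Mito-MPS dye, red aggregates (ex 540/em 590 nm) against green monomers (ex 490/em 535 nm). Compound treatment 1 hr at 37C, dye 30 min in HepG2.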
Experiment [7] is described as follows: qHTS assay to test for compound auto fluorescence at 590 nm (red) in HepG2 cells (AID 720674). The essentials:
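1 hr compound incubation on HepG2 cells, 37 C, 5% CO2; plate read ex 540 nm / em 590 nm; intensities reported as Rose Bengal sodium equivalents.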

Experiment [8] can be described thus: qHTS assay to test for compound auto fluorescence at 535 nm (green) in HepG2 cells (AID 720675).
A short description of experiment [9]: qHTS assay to test for compound auto fluorescence at 590 nm (red) in HEK293 cells (AID 720679). The essentials:
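Each well held 2,000 HEK293 cells in medium containing 10% dialyzed FBS. Following 4-5 hr attachment at 37C, 23 nL test compound or DMSO was added; plates sat overnight, and red fluorescence (540/590nm) was recorded.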

Experiment [10] is described as follows: qHTS assay to test for compound auto fluorescence at 535 nm (green) in HEK293 cells (AID 720680).
The nature of experiment [11]: qHTS assay to test for compound auto fluorescence at 460 nm (blue) in HEK293 cell free culture (AID 720681). The essentials: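 Blue fluorescence (Ex 405/Em 460 nm, triamterene-equivalent) was read immediately after pin transfer of compound or DMSO into medium (DMEM, 10% FBS) without cells.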
Experiment [12] can be described thus: qHTS assay to test for compound auto fluorescence at 590 nm (red) in HEK293 cell free culture (AID 720683). The essentials: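 Red-channel autofluorescence of compounds in culture medium (DMEM, 10% FBS), no cells, measured at 540/590 nm. Rose Bengal sodium is the reference fluorophore for equivalence.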
Experiment [13] is described as follows: qHTS assay to test for compound auto fluorescence at 590 nm (red) in HepG2 cell free culture (AID 720684). A digest of the protocol: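 Cell-free; medium MEM + 10% FBS; compound or DMSO added by pintool; read Ex 540/Em 590 nm; Rose Bengal sodium as red reference fluorophore.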
Experiment [14] can be described thus: qHTS assay to test for compound auto fluorescence at 460 nm (blue) in HepG2 cell free culture (AID 720685). The essentials:
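Cell-free plates of MEM plus 10% FBS received 23 nL compound or DMSO vehicle; blue-channel (405/460 nm) intensity scored against triamterene as reference fluorophore.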

Experiment [15] is described as follows: qHTS assay to test for compound auto fluorescence at 535 nm (green) in HepG2 cell free culture (AID 720686).
Experiment [16] in a line: qHTS assay to test for compound auto fluorescence at 460 nm (blue) in HepG2 cells (AID 720687). A digest of the protocol:
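Blue-channel autofluorescence (Ex/Em 405/460 nm, triamterene-equivalent) was measured after 1 hr compound exposure at 37 C, 5% CO2. Cells were HepG2, plated overnight at 37 C in MEM plus 10% FBS.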

Experiment [17] can be described thus: qHTS assay to test for compound auto fluorescence at 460 nm (blue) in HEK293 cells (AID 720678). A digest of the protocol: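 Cells were seeded and left to adhere for 4-5 hr at 37C. Compounds were then pin-transferred. After an overnight incubation at 37C under 5% CO2, intrinsic fluorescence at 405/460 nm was measured and referenced to triamterene.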
Experiment [18] deals with Glucocorticoid receptor (Homo sapiens) (UniProt P04150). In words: qHTS assay to identify small molecule agonists of the glucocorticoid receptor (GR) signaling pathway (AID 720691; active means well fitted activation curve with a large enough effect in the signal ratio in the repeat runs, not every such curve was filed as active; the % refers to the signal ratio). A digest of the protocol: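 Compounds in DMSO, alongside positive controls, were added to GR-bla HeLa reporter cells and incubated 18 h at 37 C; GRE-driven beta-lactamase was detected by fluorescence after 2 h with FRET substrate at room temperature.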

Experiment [19] has the same target. In words: qHTS assay to identify small molecule antagonists of the glucocorticoid receptor (GR) signaling pathway (AID 720692; active means well fitted inhibition curve with a large enough effect in the signal ratio in the repeat runs, not every such curve was filed as active; the % refers to the signal ratio). A digest of the protocol:
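In a 1536-well cell format, compounds were added 4 h after seeding GR-bla HeLa cells, together with dexamethasone at 5 nM final; reporter activity was measured by FRET-substrate fluorescence following 18 h at 37 C.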

A short description of experiment [20]: qHTS assay to test for compound auto fluorescence at 535 nm (green) in HEK293 cell free culture (AID 720682). A digest of the protocol: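 DMEM + 10% FBS, cell-free; cpd or DMSO pinned in; Ex485/Em535 read; output as fluorescein-equivalent signal.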

Sequence of Glucocorticoid receptor (Homo sapiens) (P04150 whole entry, looked up): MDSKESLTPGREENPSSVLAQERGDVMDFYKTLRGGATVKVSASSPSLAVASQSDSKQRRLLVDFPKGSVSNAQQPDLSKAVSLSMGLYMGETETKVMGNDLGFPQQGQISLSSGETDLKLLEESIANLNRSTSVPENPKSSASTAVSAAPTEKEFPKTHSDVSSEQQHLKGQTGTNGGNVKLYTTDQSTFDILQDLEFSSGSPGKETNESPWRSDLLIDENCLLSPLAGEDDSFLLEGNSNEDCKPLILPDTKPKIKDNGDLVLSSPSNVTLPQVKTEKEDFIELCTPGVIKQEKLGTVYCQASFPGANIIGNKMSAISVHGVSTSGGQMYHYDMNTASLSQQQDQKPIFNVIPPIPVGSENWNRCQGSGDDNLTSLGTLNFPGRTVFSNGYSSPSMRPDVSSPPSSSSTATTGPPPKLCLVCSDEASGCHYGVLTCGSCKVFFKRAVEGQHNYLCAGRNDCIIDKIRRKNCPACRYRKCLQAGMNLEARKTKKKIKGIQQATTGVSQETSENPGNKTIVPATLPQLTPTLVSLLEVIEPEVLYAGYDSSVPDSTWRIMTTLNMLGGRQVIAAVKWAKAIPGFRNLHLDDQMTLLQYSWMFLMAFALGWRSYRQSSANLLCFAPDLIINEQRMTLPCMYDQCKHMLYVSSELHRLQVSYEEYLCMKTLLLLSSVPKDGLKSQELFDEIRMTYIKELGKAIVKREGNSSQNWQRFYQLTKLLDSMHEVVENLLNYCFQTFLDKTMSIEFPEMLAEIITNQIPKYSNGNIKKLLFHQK

For the molecule `C=CCn1c(=O)n([C@@H]2O[C@H](CO)[C@@H](O)[C@H]2O)c2nc(N)[nH]c(=O)c21`, the Potency entry in experiment [1], in [2], in experiment [3], in experiment [4], in [5] and in experiment [6] was “inactive” each time. The Potency entry in [11], in experiment [14] and in [16] was “inactive” each time. Moreover, the outcome in experiment [7], in experiment [8], in experiment [9], in experiment [10], in experiment [12] and in [13] was inactive. Besides, the result in experiment [15] was inactive.
`CCCCCCCCCCCCI`: the Potency result in experiment [1], in experiment [2], in experiment [3], in [4], in experiment [5] and in [6] was “inactive” throughout. The Potency entry in experiment [17], in [11], in experiment [14], in experiment [16], in experiment [18] and in experiment [19] was “inactive” throughout. The call in experiment [7], in [8], in [9], in experiment [10], in [12] and in [15] was inactive.
Take `O=C(O)/C=C/c1ccc(/C=C/C(=O)O)cc1`: the Potency entry in [1], in [2], in [3], in experiment [4], in [5] and in experiment [6] was “inactive” in each case. Further, the Potency result in [17], in [11], in experiment [14], in experiment [16], in [18] and in [19] was “inactive” throughout. In addition, the outcome in experiment [8], in experiment [9], in experiment [10], in experiment [20], in [12] and in [13] was inactive. For the same molecule, the molecule was classed as inactive in experiment [15].
Regarding `CCC(C)OC(=O)N1CCCCC1CCO` (centres undefined), the Potency result in experiment [1], in experiment [2], in experiment [3], in experiment [4], in experiment [5] and in [17] was “inactive” each time. For the same molecule, the Potency entry in experiment [11], in [14] and in experiment [16] was “inactive” each time. Further, the molecule was called inactive in experiment [7], in experiment [8], in experiment [9], in [10], in experiment [20] and in experiment [12]. Further, the call in [13] and in [15] was inactive.
Turning to `CCCCCCCCCCC1CO1` (centres undefined), the Potency result in experiment [1], in experiment [2], in experiment [3], in [4], in [5] and in experiment [17] was “inactive” in each case. Moreover, the Potency result in experiment [11], in experiment [14] and in [16] was “inactive” throughout. Besides, the molecule was classed as inactive in experiment [7], in experiment [8], in experiment [9], in experiment [10], in experiment [20] and in [12]. Besides, the call in [13] and in experiment [15] was inactive.
As to `Cc1c(C)n(CCN(C)C)c2ccc(C(=O)OCCN(C)C)cc12`, the Potency in [1] was 26.6 µM (active). In addition, the Potency result in experiment [2], in [3], in experiment [4], in [5], in [17] and in experiment [11] was “inactive” throughout. In addition, the Potency result in experiment [14] and in experiment [16] was “inactive” in each case. Moreover, the outcome in experiment [7], in [8], in experiment [9], in experiment [10], in [20] and in experiment [12] was inactive. The result in experiment [13] and in [15] was inactive.
As for `CC(C)N1C(=O)c2ccccc2C1=O`, the Potency entry in experiment [1], in experiment [2], in [3], in experiment [4], in [5] and in experiment [6] was “inactive” throughout. Moreover, the Potency entry in experiment [17], in experiment [11], in experiment [14] and in [16] was “inactive” throughout. The molecule was classed as inactive in experiment [7], in experiment [8], in experiment [9], in experiment [10], in experiment [12] and in [13]. Also, in experiment [15], the result was inactive.
As for `C#CC(C)(O)CC(C)C` (centres undefined), the Potency result in experiment [1], in experiment [2], in [3], in experiment [4], in experiment [5] and in experiment [6] was “inactive” in each case. Also, the Potency entry in experiment [17], in experiment [11], in experiment [14], in experiment [16] and in experiment [19] was “inactive” in each case. For the same molecule, the molecule was called inactive in [7], in experiment [8], in experiment [9], in experiment [10], in experiment [20] and in experiment [12]. Also, the molecule was classed as inactive in experiment [15].
